Screening results from PubChem BioAssay.
This is a sample that favours compounds with a hit; in the whole collection about 1.3% have one here.
IDH1 R132H inh: blocks human mutant IDH1 R132H enzyme | O75874 | IDH1-R132H enzyme, NADPH consumption, diaphorase/resazurin fluorescence | Potency, µM (highest dose often 76.6 µM), most hits filed as inhibitors | 390,000 compounds, 0.093% hits; note: nearly all actives have a fitted effect of over 65% in size
Target sequence (O75874 whole entry R132H, stated change not applied): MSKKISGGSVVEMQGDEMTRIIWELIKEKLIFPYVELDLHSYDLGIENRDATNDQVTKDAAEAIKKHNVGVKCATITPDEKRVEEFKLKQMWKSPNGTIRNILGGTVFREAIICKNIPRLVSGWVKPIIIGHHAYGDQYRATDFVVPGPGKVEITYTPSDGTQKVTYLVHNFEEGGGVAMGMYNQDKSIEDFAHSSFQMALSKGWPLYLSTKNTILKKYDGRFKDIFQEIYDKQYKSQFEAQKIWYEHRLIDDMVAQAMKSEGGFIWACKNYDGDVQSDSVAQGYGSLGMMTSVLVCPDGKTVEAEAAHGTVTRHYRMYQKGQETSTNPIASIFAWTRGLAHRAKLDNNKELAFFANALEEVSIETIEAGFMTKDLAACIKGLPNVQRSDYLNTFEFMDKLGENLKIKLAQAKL
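IDH1-R132H (0.5 ug/mL dispensed) in pH 7.5 Tris buffer was preincubated 30 min with compound, then given a substrate mix of 0.016 mM NADPH and 2 mM alpha-KG for 80 min at room temperature; remaining NADPH was read by diaphorase/resazurin fluorescence.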
PKM2 activator: PKM2 (human) enzyme activation; P14618; purified PKM2, Kinase-Glo ATP luminescence, activation; response scale: 0% is enzyme alone, no compound; Potency, µM (titrated, usually from 57.5 µM), most hits filed as activators; 260,000 compounds, 0.34% hits; note: nearly all actives have a fitted effect of over 55% in size
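Purified hPK-M2 (>95%) run at intermediate activity with 0.1 mM ADP and 0.5 mM PEP in 50 mM imidazole pH 7.2, KCl, MgCl2; 1 h room temperature. ATP formed read by Kinase-Glo luminescence; normalized to uninhibited and no-enzyme controls.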
rTrxR1 inhibitor: blocks rat thioredoxin reductase 1 | O89049 | recombinant rTrxR1, NADPH fluorescence consumption, selenite substrate | Potency, µM (doses to about 114 µM), hits mostly inhibitors | 390,000 compounds, 1% hits; note: nearly all actives have a fitted effect of over 65% in size
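Rat TrxR1 (90 nM in the dispensed reagent) was pre-reduced with 400 uM NADPH for 5 min at room temperature, then incubated with compound for 15 min. After 400 uM selenite was added, NADPH fluorescence (Ex 340/Em 450 nm) was followed for 8 min.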
GALK inh: inhibitors of human galactokinase | P51570 | Purified GALK, Kinase-Glo residual ATP luminescence | Potency, µM (top dose mostly 57.5 µM), usual class: inhibitors | 270,000 compounds, 0.007% hits
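GALK at 5 nM final was combined with compound, 35 uM ATP and 100 uM galactose in HEPES pH8.0 with MgCl2 and DTT. The reaction ran one hour at room temperature before luminescent ATP detection.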
TrxR1 substrate: is turned over as a substrate by rat TrxR1 | O89049 | purified TrxR1 substrate turnover, NADPH consumption readout | Potency, µM (series often up to 114 µM) | 390,000 compounds, 0.01% hits; note: nearly all actives have a fitted effect of over 50% in size
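Rat TrxR1, dispensed at 90 nM, was prereduced with 400 uM NADPH (final) for 5 min at ~22 deg C, then incubated with compound 15 min before 400 uM selenite. A first-read NADPH fluorescence drop versus no-compound background flagged substrates.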
Anesthetic bind: binds horse apoferritin like a general anesthetic. AID 485281. Potency, µM (titrated, usually from 77.5 µM), hits mostly inhibitors. 350,000 compounds, 0.074% hits. apoferritin/1-aminoanthracene competitive binding, fluorescence; note: nearly all actives have a fitted effect of over 20% in size
Target sequence (P02791 2-175 limits assumed): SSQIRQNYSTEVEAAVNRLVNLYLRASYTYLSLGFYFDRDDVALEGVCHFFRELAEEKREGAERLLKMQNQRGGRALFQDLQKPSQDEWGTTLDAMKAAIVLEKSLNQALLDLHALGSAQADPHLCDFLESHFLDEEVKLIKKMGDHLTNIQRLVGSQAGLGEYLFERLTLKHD
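Horse-spleen apoferritin (10 uM) was mixed with 50% saturated 1-aminoanthracene in PBS, exposed to compounds for 10 min at room temperature, and read for fluorescence (ex 380 nm, em 535 nm). Competitive displacement was fitted with a four-parameter Hill equation.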
Large screens that a line does not name were inactive. Calls come from the whole dose curve; as a rule, active = well fitted curve in the direction sought with a large enough effect; inconclusive = small, poorly fitted or top-dose-only effect, or another doubt; inactive = no such curve, though single readings can be large; an effect the other way counts as inactive or inconclusive.

O=C(Cc1ccc(Cl)cc1)NO	none (no result: IDH1 R132H inh, PKM2 activator, GALK inh, Anesthetic bind)
O=C1NC2c3ccccc3CC2O1 (configuration not stated)	none (no result: GALK inh)
O=C(NC(=S)Nc1ccc(N2CCOCC2)cc1)c1ccccc1	rTrxR1 inhibitor inconclusive
CN(C(=O)NC(=O)C1=C(N2CCOCC2)/C(=C/c2ccccc2)CC1)S(C)(=O)=O	rTrxR1 inhibitor 35µM
O=C1CCCN1CCC1CCN(C2CC(=O)N(c3ccc(Cl)cc3)C2=O)CC1 (configuration not stated)	rTrxR1 inhibitor 39.8µM
Cn1c(=NC(=O)CCl)sc2ccccc21	rTrxR1 inhibitor 35µM
Cc1cccc(N=C2NC(=O)/C(=C/C=C/c3ccco3)S2)c1C	PKM2 activator inconclusive, rTrxR1 inhibitor inconclusive
Cc1ccc(NC(=O)c2oc3ccc(S(=O)(=O)N(C)C4CCCCC4)cc3c2C)cc1Cl	none (no result: PKM2 activator, GALK inh)
O=C(C1=C(O)C(=O)N(CCN2CCOCC2)C1c1ccccn1)c1cccs1 (configuration not stated)	rTrxR1 inhibitor 22µM
CCOc1ccccc1Oc1nc(C)nc2c1oc1ccccc12	none (no result: PKM2 activator, GALK inh)
c1ccc(Oc2c3ccccc3nc3ccccc23)cc1	rTrxR1 inhibitor 8.9µM
COc1ccc(C(=O)NC(Oc2ccccc2)C(Cl)(Cl)Cl)cc1 (configuration not stated)	rTrxR1 inhibitor 11µM
COc1cc(OC)c(OC)cc1/C=C/c1ccc2ccccc2n1	none (no result: IDH1 R132H inh, PKM2 activator, GALK inh, Anesthetic bind)
CC(C)(C)c1ccc(O)c(N=Cc2cccc([N+](=O)[O-])c2)c1	none (no result: IDH1 R132H inh, PKM2 activator, GALK inh, Anesthetic bind)
Cc1cc(OC(C)C(=O)NC(Cc2c[nH]c3ccc(O)cc23)C(=O)O)c2c(C)c(C)c(=O)oc2c1 (configuration not stated)	rTrxR1 inhibitor 11µM (no result: GALK inh)
CCN(CC)CCOC(=O)c1ccc(NC(=O)/C=C/c2cccs2)cc1	rTrxR1 inhibitor inconclusive
COc1cccc(CNC(=O)C2CCN(Cc3cc4ccccc4n3Cc3ccc(C)cc3)CC2)c1	none (no result: PKM2 activator, GALK inh)
CC(C)=NNc1nc2c(c(=O)[nH]c(=O)n2C)n1CCc1ccccc1	none
Cn1c(=O)[nH]c(=O)c2c1nc(N/N=C/C(Br)=C/c1ccccc1)n2CCO	rTrxR1 inhibitor 3.5µM (no result: GALK inh)
COC(=O)c1[nH]c(C)c(/C(O)=C2\C(=O)C(=O)N(CCCN3CCOCC3)C2c2ccccn2)c1C (configuration not stated)	rTrxR1 inhibitor 25µM
Cc1c(Nc2cc(Cl)c3nonc3c2[N+](=O)[O-])c(=O)n(-c2ccccc2)n1C	rTrxR1 inhibitor 0.63µM
CC1CCC/C=C/C(=O)c2c(O)cc(O)cc2CC(=O)O1 (configuration not stated)	rTrxR1 inhibitor 11µM
Cc1ccc(S(=O)(=O)NCC(=O)N(CCc2ccccc2)CC(=O)NCc2ccco2)cc1	rTrxR1 inhibitor 22µM
O=C(CC1Sc2ncnn2C1=O)Nc1ccc(Cl)cc1 (configuration not stated)	rTrxR1 inhibitor inconclusive
O=[N+]([O-])c1ccc(O/N=[N+](\[O-])N2CCCC2)c([N+](=O)[O-])c1	rTrxR1 inhibitor 17.8µM (no result: IDH1 R132H inh, PKM2 activator, GALK inh, Anesthetic bind)
O=C(c1ccc2c(=O)n(Cc3ccco3)c(=S)[nH]c2c1)N1CCN(c2ccccc2)CC1	PKM2 activator 12.6µM, Anesthetic bind inconclusive
Cc1ccc2nc3cc([N+](=O)[O-])cc([N+](=O)[O-])c3cc2c1	rTrxR1 inhibitor 50µM
N#Cc1c(Sc2ncc(C(F)(F)F)cc2Cl)nsc1C/C=N\OCc1ccccc1Br	rTrxR1 inhibitor inconclusive, Anesthetic bind 14µM
O=C(CSc1ccc(-c2ccco2)nn1)NCc1ccccc1	rTrxR1 inhibitor inconclusive
Cn1cnnc1Sc1cc(N2CCN(S(=O)(=O)c3ccccc3)CC2)ccc1[N+](=O)[O-]	PKM2 activator 0.224µM (no result: GALK inh)
Cc1ccc2oc(-c3cccc(NC(=O)COc4ccc(Cl)cc4C)c3C)nc2c1	none (no result: IDH1 R132H inh, PKM2 activator, GALK inh, Anesthetic bind)
Cc1cc2nnc(SCc3ccc4c(c3)OCO4)n2c2ccccc12	none (no result: PKM2 activator, GALK inh, Anesthetic bind)
Cc1csc(SCC(=O)Nc2ccc(S(=O)(=O)N3CCCC3)cc2)n1	PKM2 activator 20µM, Anesthetic bind inconclusive
Cc1ccc(-c2nc3c(c(=O)[nH]c(=O)n3Cc3ccccc3)n2Cc2ccccc2)o1	PKM2 activator 18µM
O=C(COc1ccc(S(=O)(=O)N2CCOCC2)cc1Cl)NCc1ccco1	none
O=C1NC2c3c(I)sc(I)c3C(=O)C2O1 (configuration not stated)	rTrxR1 inhibitor 2.5µM (no result: PKM2 activator, GALK inh, Anesthetic bind)
O=C(CCC(=O)c1ccc(F)cc1)OCc1nnc(-c2ccc([N+](=O)[O-])cc2)o1	rTrxR1 inhibitor 50µM (no result: PKM2 activator, GALK inh, Anesthetic bind)
CN1CC(O)C2=CC(=O)C(=O)C=C21 (configuration not stated)	none (no result: IDH1 R132H inh, PKM2 activator, rTrxR1 inhibitor, GALK inh, TrxR1 substrate)
Cc1ccc(C2C(C(=O)c3cc4ccccc4o3)=C(O)C(=O)N2CCN2CCOCC2)o1 (configuration not stated)	rTrxR1 inhibitor 22µM
COc1ccc(-n2nnnc2S(=O)(=O)Cc2ccc(C(=O)O)cc2)cc1	rTrxR1 inhibitor 16µM
Cc1cccc(CNC(=O)c2ccc(C)c(-n3c(C)nc4cccnc43)c2)c1	none (no result: PKM2 activator, GALK inh)
O=C(/C=C/c1ccco1)N(Cc1cccc(F)c1)C1CCS(=O)(=O)C1 (configuration not stated)	rTrxR1 inhibitor 35µM (no result: PKM2 activator)
Cc1ccc(C(=O)OCn2ncc(Cl)c(Cl)c2=O)cc1	PKM2 activator inconclusive, rTrxR1 inhibitor 12.6µM, Anesthetic bind inconclusive
O=C(NC(=S)NNS(=O)(=O)c1ccccc1)c1ccc([N+](=O)[O-])cc1	rTrxR1 inhibitor 14.1µM
Cc1cc([N+](=O)[O-])cc2c1-c1ncccc1C2=Nc1ccccc1	none
CCCCCCCCCCCCCCCC[n+]1ccc(CC(O)c2c(C)[nH]c3ccccc23)c2ccccc21 (configuration not stated)	none (no result: IDH1 R132H inh, PKM2 activator, GALK inh, Anesthetic bind)
O=C(COC(=O)c1ccc(Cl)c([N+](=O)[O-])c1)NC1CCCC1	none (no result: PKM2 activator)
COc1ccc2cc3cc(C(=O)NCCCN4CCC(C)CC4)oc3nc2c1	rTrxR1 inhibitor 50µM (no result: PKM2 activator)
CS(=O)(=O)c1ccc(C(=O)Nc2cc(S(C)(=O)=O)ccc2Cl)cc1	rTrxR1 inhibitor inconclusive
O=C(NCCCN1CCOCC1)c1cc(-c2cccs2)on1	rTrxR1 inhibitor 16µM
COc1cccc2cc(C(=O)C3=C(O)C(=O)N(Cc4ccco4)C3c3cccnc3)oc12 (configuration not stated)	rTrxR1 inhibitor inconclusive
